The record followed here is publication PMC7862700, “An all-to-all approach to the identification of sequence-specific readers for epigenetic DNA modifications on cytosine”.

Common to all, as to assay: DAPPL (digital affinity profiling via proximity ligation, sequencing); 10 mM Tris-HCl pH 7.5, 50 mM NaCl, 1 mM DTT, 4% glycerol, room temperature, 30 min; GST-TFs on glutathione beads, 16-mer random dsDNA library, 0.1% formaldehyde crosslink after washing; high values mean tight binding
Holding throughout (conditions): protein: recombinant; tags: N-terminal GST; dsDNA, one strand shown

Experiment [1] has as its target T1, ELK1 (Homo sapiens, UniProt P19419 1-428).
T1 sequence: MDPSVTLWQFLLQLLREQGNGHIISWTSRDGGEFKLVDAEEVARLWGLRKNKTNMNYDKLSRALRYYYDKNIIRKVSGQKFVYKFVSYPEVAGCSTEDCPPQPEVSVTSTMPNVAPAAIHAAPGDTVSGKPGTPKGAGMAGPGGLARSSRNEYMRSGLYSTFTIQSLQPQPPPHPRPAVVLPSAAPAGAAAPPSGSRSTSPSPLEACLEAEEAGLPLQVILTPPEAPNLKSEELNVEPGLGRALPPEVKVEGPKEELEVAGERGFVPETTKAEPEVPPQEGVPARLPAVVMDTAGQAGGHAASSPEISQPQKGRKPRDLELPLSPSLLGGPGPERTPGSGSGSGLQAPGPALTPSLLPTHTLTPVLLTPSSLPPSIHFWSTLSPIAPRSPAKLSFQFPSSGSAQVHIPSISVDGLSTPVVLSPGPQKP
The procedure, abridged:
(§1)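 GST fusions of human transcription factors were expressed in yeast and captured with glutathione beads. Once given DNA barcodes and pooled alongside a tag-only sample, they were incubated for 30 min at room temperature with 200 nmole of a random double-stranded 16-mer DNA library in Tris/NaCl/DTT/glycerol buffer, then washed, crosslinked (0.1% formaldehyde), proximity-ligated, PCR-amplified and sequenced on an Illumina NextSeq500. The binding signal of each hexamer is its read frequency for a factor divided by its frequency for the tag-only sample.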

Experiment [2] addresses T2, GABPA (Homo sapiens, UniProt Q06546 1-454).
T2 sequence: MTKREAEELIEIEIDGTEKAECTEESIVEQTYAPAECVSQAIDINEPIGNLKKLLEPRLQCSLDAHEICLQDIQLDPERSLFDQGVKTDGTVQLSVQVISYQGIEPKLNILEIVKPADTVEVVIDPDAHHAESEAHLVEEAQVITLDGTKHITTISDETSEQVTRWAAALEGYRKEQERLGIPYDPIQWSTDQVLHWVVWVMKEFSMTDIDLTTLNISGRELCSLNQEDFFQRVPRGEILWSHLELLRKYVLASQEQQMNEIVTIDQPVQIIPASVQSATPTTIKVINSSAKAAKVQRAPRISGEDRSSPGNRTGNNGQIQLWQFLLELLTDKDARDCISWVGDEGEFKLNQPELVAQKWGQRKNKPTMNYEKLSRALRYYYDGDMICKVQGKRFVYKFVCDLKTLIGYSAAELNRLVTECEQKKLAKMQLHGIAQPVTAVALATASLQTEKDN
In outline:
as §1

Experiment [3] addresses T3, ERG (Homo sapiens, UniProt P11308 1-479).
T3 sequence: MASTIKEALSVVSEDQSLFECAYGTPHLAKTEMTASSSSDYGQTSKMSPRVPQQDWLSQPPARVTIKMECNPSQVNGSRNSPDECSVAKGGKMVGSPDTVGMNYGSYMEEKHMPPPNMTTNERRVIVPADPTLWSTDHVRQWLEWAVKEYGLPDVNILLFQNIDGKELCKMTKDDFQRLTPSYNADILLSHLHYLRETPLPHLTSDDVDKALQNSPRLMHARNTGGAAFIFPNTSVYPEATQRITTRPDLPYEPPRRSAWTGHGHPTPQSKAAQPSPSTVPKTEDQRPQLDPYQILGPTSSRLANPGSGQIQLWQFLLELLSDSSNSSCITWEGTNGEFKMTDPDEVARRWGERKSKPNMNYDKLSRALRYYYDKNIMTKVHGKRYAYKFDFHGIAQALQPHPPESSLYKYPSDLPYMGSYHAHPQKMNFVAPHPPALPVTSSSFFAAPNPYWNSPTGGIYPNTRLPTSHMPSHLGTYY
The procedure, abridged:
as §1

Experiment [4] deals with ELF1 (Homo sapiens, UniProt P32519 1-619). The procedure, abridged: as §1
Sequence of ELF1 (P32519 whole entry): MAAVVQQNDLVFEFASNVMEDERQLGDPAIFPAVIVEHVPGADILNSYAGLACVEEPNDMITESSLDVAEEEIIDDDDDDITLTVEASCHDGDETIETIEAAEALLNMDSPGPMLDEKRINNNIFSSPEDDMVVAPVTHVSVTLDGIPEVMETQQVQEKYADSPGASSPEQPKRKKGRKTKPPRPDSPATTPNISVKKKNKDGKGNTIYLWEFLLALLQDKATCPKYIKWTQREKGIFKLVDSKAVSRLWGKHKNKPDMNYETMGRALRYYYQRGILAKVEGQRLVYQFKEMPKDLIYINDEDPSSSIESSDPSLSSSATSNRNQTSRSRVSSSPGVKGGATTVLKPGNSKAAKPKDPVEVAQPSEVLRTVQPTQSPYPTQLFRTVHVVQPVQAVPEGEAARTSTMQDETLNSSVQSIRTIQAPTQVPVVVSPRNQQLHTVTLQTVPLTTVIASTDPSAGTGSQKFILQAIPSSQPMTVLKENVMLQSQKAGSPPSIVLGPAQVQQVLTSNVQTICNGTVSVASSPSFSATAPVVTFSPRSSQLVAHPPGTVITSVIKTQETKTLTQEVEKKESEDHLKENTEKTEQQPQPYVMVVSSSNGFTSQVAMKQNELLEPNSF
Experiment [5] deals with T4, EHF (Homo sapiens, UniProt Q9NZC4 1-300).
T4 sequence: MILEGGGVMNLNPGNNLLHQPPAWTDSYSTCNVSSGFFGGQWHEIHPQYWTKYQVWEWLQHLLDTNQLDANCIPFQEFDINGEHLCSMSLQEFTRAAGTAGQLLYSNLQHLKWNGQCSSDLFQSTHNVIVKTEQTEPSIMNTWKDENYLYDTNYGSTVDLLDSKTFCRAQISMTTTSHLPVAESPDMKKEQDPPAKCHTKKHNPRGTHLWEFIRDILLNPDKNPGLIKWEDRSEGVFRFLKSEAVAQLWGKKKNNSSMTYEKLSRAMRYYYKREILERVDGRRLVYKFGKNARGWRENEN
The procedure, abridged:
as §1

In experiment [6] the target is SPIB (Homo sapiens, UniProt Q01892 1-262). The procedure, abridged: as §1
Sequence of SPIB (Q01892 whole entry): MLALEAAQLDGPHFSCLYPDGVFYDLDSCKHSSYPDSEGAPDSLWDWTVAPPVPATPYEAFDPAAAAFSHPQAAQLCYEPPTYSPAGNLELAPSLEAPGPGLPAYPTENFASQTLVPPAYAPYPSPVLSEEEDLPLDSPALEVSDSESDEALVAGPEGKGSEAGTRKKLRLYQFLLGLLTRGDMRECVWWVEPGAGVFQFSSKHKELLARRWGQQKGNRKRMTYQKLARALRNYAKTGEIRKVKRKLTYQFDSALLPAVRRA
For experiment [7], the target named is T5, FEV (Homo sapiens, UniProt Q99581 1-238).
T5 sequence: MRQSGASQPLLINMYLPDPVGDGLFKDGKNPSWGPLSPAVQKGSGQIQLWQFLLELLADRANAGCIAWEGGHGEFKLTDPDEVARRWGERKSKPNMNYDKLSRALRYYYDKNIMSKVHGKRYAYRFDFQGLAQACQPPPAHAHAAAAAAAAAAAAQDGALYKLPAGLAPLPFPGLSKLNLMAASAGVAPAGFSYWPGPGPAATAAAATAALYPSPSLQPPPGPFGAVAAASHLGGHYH
The procedure, abridged: as §1

The target of experiment [8] is ETV5 (Homo sapiens, UniProt P41161 1-510). The procedure, abridged:
as §1

Experiment [9] addresses ELF4 (Homo sapiens, UniProt Q99607 1-663). In outline: as §1
For experiment [10], the target named is T6, ELK4 (Homo sapiens, UniProt P28324-2 1-405).
T6 sequence: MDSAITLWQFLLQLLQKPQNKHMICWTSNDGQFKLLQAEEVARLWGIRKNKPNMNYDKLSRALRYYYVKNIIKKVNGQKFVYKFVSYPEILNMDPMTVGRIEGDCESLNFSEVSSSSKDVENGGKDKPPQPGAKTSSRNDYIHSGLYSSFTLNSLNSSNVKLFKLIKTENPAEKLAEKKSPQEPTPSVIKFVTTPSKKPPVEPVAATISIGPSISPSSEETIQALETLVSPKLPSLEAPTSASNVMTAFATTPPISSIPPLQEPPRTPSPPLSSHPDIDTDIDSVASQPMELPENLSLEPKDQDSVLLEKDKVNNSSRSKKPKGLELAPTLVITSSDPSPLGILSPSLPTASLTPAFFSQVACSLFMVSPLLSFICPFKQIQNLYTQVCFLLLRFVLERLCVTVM
The procedure, abridged:
as §1

In experiment [11] the target is T7, ETV2 (Homo sapiens, UniProt O00321 1-342).
T7 sequence: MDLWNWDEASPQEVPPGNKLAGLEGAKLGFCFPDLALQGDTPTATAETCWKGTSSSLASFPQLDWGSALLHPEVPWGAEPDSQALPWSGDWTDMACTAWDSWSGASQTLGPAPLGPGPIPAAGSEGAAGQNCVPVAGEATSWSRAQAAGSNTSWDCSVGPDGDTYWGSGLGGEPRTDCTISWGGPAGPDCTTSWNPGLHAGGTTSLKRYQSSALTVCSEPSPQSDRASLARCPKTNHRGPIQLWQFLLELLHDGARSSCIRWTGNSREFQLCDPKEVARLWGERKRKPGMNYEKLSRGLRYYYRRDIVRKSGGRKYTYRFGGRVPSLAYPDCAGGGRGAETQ
The procedure, abridged: as §1

Experiment [12] concerns the target T8, ELF3 (Homo sapiens, UniProt P78545 1-371).
T8 sequence: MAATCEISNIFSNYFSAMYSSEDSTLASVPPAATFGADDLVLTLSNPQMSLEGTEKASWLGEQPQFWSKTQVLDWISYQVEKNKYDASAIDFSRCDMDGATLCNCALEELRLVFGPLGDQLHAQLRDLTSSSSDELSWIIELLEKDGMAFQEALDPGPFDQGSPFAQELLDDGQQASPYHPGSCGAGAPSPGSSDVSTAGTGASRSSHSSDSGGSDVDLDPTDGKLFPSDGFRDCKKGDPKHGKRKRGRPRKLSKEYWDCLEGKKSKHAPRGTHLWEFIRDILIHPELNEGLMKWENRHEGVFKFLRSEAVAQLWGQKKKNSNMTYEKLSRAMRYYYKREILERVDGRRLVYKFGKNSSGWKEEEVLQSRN
The procedure, abridged: as §1

Experiment [13] addresses ETV1 (Homo sapiens, UniProt P50549 1-477). The procedure, abridged:
as §1

The target of experiment [14] is T9, ETV3L (Homo sapiens, UniProt Q6ZN32 1-361).
T9 sequence: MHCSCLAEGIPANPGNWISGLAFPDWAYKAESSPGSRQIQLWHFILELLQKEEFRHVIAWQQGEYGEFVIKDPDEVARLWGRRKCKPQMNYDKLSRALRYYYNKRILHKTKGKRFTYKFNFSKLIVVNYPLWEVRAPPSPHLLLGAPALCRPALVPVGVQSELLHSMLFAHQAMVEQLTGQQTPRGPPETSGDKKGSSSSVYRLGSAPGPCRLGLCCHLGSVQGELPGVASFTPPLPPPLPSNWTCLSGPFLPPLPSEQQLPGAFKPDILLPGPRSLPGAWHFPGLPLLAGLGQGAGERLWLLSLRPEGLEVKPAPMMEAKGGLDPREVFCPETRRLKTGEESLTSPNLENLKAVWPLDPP
The procedure, abridged:
as §1

For experiment [15], the target named is T10, ETS2 (Homo sapiens, UniProt P15036 1-469).
T10 sequence: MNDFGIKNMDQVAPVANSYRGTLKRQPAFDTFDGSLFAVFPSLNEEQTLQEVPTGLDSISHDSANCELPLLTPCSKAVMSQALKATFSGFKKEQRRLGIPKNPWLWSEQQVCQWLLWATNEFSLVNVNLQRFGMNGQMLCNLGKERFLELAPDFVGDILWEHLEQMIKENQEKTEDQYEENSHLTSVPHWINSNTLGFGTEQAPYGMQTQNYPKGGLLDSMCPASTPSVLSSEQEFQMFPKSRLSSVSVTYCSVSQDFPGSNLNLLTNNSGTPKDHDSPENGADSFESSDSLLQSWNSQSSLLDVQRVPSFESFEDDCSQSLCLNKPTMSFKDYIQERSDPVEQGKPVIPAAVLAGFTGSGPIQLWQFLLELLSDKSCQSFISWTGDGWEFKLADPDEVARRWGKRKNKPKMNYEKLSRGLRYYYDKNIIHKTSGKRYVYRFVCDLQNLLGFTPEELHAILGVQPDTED
In outline: as §1

The target of experiment [16] is T11, SPDEF (Homo sapiens, UniProt O95238 1-335).
T11 sequence: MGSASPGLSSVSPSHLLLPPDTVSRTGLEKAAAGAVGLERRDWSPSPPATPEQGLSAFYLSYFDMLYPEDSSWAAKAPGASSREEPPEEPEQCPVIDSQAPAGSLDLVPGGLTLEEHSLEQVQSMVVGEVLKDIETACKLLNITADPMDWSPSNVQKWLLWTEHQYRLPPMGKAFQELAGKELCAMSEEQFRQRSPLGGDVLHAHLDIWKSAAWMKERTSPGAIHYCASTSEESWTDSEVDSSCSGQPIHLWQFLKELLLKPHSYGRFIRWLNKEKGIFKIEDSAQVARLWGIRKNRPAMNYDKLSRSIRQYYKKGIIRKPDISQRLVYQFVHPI
In outline: as §1

Experiment [17] addresses T12, ETV3 (Homo sapiens, UniProt P41162-2 1-143).
T12 sequence: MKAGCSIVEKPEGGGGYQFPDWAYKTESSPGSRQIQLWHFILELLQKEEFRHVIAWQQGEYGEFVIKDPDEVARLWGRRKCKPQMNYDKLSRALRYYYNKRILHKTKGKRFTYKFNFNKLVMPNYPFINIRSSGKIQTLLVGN
In outline:
as §1

Experiment [18] deals with ETV6 (Homo sapiens, UniProt P41212 1-452). In outline:
as §1

Sequence of ETV6 (P41212 whole entry): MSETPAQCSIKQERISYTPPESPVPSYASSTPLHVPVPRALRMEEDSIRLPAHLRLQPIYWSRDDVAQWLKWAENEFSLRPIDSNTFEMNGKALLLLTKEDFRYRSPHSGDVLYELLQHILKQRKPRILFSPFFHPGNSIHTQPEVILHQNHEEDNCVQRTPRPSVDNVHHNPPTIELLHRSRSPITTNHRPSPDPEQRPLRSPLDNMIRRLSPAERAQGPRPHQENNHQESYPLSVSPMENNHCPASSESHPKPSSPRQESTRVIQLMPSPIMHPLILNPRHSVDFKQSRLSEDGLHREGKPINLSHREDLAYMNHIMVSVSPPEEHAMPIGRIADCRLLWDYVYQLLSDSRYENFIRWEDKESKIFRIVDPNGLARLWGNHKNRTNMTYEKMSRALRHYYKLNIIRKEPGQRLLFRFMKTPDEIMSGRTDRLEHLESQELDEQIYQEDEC
Sequence of ELF4 (Q99607 whole entry): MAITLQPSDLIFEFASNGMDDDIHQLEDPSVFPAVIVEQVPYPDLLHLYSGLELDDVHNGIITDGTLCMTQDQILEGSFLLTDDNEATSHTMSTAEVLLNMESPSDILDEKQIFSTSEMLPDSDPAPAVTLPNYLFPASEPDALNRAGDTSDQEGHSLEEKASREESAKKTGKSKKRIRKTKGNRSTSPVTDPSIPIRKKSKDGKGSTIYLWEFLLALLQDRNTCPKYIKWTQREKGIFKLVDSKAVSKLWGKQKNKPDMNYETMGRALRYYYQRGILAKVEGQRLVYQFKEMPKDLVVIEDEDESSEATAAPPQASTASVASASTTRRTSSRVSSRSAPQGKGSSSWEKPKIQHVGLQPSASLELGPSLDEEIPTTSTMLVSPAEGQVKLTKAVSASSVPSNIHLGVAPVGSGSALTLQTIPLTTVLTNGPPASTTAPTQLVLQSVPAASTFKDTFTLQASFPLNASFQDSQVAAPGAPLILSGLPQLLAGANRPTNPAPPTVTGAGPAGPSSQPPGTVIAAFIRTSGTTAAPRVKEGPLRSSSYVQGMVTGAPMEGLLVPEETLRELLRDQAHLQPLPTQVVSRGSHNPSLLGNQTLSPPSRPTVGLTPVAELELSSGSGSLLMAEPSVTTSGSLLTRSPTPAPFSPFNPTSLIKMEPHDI
Sequence of ETV5 (P41161 whole entry): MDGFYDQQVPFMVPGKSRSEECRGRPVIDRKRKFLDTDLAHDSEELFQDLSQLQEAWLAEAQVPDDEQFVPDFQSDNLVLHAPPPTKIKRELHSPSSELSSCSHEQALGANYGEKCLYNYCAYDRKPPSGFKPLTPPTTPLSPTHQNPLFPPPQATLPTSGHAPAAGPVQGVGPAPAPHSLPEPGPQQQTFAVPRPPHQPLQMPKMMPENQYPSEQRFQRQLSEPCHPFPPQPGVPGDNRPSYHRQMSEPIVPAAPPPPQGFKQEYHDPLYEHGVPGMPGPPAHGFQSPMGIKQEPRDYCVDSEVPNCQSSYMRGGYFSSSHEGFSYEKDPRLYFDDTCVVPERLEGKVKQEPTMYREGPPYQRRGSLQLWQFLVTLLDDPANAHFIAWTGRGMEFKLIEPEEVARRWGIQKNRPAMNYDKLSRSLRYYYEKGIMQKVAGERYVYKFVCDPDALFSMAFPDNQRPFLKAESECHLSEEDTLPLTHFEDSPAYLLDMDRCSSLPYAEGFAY
Sequence of ETV1 (P50549 whole entry): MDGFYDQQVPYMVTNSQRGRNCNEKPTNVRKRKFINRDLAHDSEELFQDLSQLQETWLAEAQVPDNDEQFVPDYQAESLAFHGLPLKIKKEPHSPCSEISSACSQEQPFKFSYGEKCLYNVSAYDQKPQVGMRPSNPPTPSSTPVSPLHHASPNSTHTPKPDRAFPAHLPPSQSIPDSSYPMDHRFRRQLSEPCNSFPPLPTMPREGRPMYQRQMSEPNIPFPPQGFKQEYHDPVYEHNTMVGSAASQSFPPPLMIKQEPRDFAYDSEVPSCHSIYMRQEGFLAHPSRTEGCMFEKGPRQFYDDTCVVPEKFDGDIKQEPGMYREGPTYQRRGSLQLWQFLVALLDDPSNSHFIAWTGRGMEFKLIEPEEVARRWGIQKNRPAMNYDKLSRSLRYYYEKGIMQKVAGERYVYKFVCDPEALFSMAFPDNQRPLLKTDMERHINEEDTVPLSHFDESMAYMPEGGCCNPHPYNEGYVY

For the sequence ACACGC, the binding signal in experiment [1] is 1.06 fold enrichment (6-mer frequency, TF over GST control); in [2], 1.13 fold enrichment (6-mer frequency, TF over GST control); in experiment [3], 1.15 fold enrichment (6-mer frequency, TF over GST control); in [4], 1.17 fold enrichment (6-mer frequency, TF over GST control); in experiment [5], 1.08 fold enrichment (6-mer frequency, TF over GST control); in experiment [6], 1.1 fold enrichment (6-mer frequency, TF over GST control). The binding signal in experiment [7] was 1.09 fold enrichment (6-mer frequency, TF over GST control); in experiment [8] it was 1.1 fold enrichment (6-mer frequency, TF over GST control); in [9], 1.15 fold enrichment (6-mer frequency, TF over GST control); in [10], 1.26 fold enrichment (6-mer frequency, TF over GST control); in experiment [11] it was 1.19 fold enrichment (6-mer frequency, TF over GST control); in [12], 1.11 fold enrichment (6-mer frequency, TF over GST control). Besides, the binding signal in experiment [13] was 1.11 fold enrichment (6-mer frequency, TF over GST control); in [14], 1.07 fold enrichment (6-mer frequency, TF over GST control); in experiment [15], 1.05 fold enrichment (6-mer frequency, TF over GST control); in experiment [16] it was 1.08 fold enrichment (6-mer frequency, TF over GST control); in [17] it was 1.13 fold enrichment (6-mer frequency, TF over GST control); in [18] it was 1.13 fold enrichment (6-mer frequency, TF over GST control).
